Source: PubChem BioAssay (Tox21)
“And” between values parts separate entries of the source, which are not always exact repeats. Equal entries are not always repeated. A number with no mark means an inactive call. Records with an inconclusive call do not appear. A call without a number means that no potency is given here. The source made the active and inactive calls. Unless noted, the call rests on the fitted dose curve; in most records, active means well fitted curve in the direction sought with a large enough effect in the repeat runs; inconclusive means weak or mixed curves; inactive means no such curve, though single readings can be large; an effect the other way counts as inactive or inconclusive.

What was measured:
[1] = biological target: Glucocorticoid receptor (Homo sapiens) (UniProt P04150); test: qHTS assay to identify small molecule agonists of the glucocorticoid receptor (GR) signaling pathway (AID 720691; active means well fitted activation curve with a large enough effect in the signal ratio in the repeat runs, not every such curve was filed as active; the % refers to the signal ratio)
In short: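 Fluorescence intensity from LiveBLAzer B/G FRET substrate (2 h, room temperature) reports beta-lactamase expression driven by the glucocorticoid response element in GR-bla HeLa cells after 18 h compound exposure at 37 C.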

[2] = biological target: Nuclear receptor subfamily 1 group I member 2 (Homo sapiens) (UniProt O75469); test: Human pregnane X receptor (PXR) activation by small molecules, qHTS assay (AID 1346985); further: nearly all actives have a fitted effect of over 40% in size; further: potency means the concentration at half of the fitted maximal effect
In short: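 DPX-2 cells (HepG2 co-transfected with a PXR response element and a CYP3A4-promoter luciferase construct) were seeded at 2,000 per well, rested 5 hr at 37C, then exposed to DMSO-dissolved compounds for 24 hr. Activation was read as luciferase luminescence.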

[3] = biological target: Nuclear receptor subfamily 1 group I member 2 (Homo sapiens) (UniProt O75469); test: CYP3A4 induction through human pregnane X receptor (PXR) by small molecules, qHTS assay (AID 1346984); further: nearly all actives have a fitted effect of over 40% in size; further: potency means the concentration at half of the fitted maximal effect
In short: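 Luminescence readout: luciferase signal after One-Glo (30 min, room temperature), following 3 h at 37C with 3uM final Luciferin-IPA P450 substrate. Cells were DPX-2 (HepG2, PXR/CYP3A4-luc co-transfected) dosed for 24 h.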

[4] = biological target: Androgen receptor (Homo sapiens) (UniProt P10275); test: qHTS assay to identify small molecule agonists of the androgen receptor (AR) signaling pathway (AID 743036; active means well fitted activation curve with a large enough effect in the signal ratio in the repeat runs, with a control signal flat, not every such curve was filed as active; the % refers to the signal ratio; further: potency means the concentration at half of the fitted maximal effect)
In short: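 Activation was read as beta-lactamase FRET signal from LiveBLAzer B/G substrate, added for 2 h at room temperature. Before that, GeneBLAzer AR-UAS-bla GripTite (HEK293) cells had 16 h compound exposure at 37C.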

[5] = biological target: Androgen receptor (Homo sapiens) (UniProt P10275); test: qHTS assay to identify small molecule agonists of the androgen receptor (AR) signaling pathway using the MDA cell line (AID 743040; further: nearly all actives have a fitted effect of over 20% in size)
In short: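 MDA-kb2 breast carcinoma cells stably carrying an MMTV-driven luciferase reporter (AR- and GR-responsive) were seeded and held 5 h at 37C, 0% CO2, then exposed to compounds in DMSO for 16 h. Luminescence was read 30 min after ONE-Glo addition.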

[6] = biological target: Androgen receptor (Homo sapiens) (UniProt P10275); test: qHTS assay to identify small molecule antagonists of the androgen receptor (AR) signaling pathway using the MDA cell line (AID 743042; further: nearly all actives have a fitted effect of over 55% in size; further: potency means the concentration at half of the fitted maximal effect)
In short: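 MDA-kb2 cells (human breast carcinoma, stably carrying an MMTV-luciferase reporter responsive to AR and GR) were plated at 3,000 cells/well and preincubated 5 hr at 37C, then given compound plus R1881 agonist for 16 h. ONE-Glo luminescence was read.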

[7] = biological target: Nuclear receptor subfamily 1 group I member 2 (Rattus norvegicus) (UniProt Q9R1A7); test: Rat pregnane X receptor (rPXR) activation by small molecules, qHTS assay (AID 1346983); conditions: rPXR luciferase reporter cells, One-Glo luminescence, 24 h; max activation: hits give high values; further: nearly all actives have a fitted effect of over 20% in size
In short: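 Cell-based rPXR luciferase reporter assay, 2,000 cells per well, rested 5hr at 37 C before compound addition in DMSO, then 24 hr at 37 C. One-Glo reagent was added and luminescence read after 30 min at room temperature.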

Chain of Androgen receptor (Homo sapiens) (P10275 whole entry, looked up): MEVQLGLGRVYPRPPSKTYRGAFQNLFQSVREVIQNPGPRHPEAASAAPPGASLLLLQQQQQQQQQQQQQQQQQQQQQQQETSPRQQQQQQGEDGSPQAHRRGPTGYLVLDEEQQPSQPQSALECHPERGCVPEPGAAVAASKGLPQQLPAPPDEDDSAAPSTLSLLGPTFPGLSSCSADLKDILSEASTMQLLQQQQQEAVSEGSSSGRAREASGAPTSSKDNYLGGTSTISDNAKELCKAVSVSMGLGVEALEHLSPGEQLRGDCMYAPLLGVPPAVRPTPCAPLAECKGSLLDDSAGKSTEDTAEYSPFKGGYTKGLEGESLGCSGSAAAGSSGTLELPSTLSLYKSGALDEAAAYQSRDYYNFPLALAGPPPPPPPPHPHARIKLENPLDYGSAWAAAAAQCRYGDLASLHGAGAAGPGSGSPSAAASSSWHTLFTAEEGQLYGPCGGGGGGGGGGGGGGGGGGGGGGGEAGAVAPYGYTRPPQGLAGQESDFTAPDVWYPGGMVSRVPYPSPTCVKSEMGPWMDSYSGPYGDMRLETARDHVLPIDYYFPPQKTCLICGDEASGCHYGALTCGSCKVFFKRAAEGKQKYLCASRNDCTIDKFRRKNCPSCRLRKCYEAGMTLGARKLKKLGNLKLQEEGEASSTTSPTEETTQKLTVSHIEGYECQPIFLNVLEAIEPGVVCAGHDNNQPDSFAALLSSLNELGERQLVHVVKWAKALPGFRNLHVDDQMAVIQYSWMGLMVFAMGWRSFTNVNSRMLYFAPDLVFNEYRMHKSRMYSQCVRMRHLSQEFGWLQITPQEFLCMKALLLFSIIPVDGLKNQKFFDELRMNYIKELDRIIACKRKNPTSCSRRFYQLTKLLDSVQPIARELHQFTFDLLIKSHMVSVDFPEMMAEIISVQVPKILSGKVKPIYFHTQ
Chain of Glucocorticoid receptor (Homo sapiens) (P04150 whole entry, looked up): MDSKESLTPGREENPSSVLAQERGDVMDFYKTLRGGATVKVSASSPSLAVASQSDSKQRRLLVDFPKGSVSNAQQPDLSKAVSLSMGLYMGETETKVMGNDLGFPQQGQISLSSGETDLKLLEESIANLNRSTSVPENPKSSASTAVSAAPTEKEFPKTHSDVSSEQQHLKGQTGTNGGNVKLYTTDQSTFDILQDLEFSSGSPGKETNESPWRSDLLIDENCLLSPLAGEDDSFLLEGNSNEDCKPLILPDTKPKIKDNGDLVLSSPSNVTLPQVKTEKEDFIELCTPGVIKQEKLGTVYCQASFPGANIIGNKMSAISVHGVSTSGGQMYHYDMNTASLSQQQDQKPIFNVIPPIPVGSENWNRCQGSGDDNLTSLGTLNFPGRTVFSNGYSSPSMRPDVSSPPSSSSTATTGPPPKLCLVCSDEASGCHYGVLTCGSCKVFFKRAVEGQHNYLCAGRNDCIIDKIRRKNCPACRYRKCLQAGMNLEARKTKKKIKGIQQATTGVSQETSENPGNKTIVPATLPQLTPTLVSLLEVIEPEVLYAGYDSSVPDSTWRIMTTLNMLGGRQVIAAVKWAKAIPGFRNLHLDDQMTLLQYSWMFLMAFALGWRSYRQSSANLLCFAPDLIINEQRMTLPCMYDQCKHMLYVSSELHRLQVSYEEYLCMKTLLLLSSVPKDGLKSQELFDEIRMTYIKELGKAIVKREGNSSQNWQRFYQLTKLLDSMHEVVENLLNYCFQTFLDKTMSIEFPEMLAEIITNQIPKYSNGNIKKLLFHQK
Chain of Nuclear receptor subfamily 1 group I member 2 (Rattus norvegicus) (Q9R1A7 whole entry, looked up): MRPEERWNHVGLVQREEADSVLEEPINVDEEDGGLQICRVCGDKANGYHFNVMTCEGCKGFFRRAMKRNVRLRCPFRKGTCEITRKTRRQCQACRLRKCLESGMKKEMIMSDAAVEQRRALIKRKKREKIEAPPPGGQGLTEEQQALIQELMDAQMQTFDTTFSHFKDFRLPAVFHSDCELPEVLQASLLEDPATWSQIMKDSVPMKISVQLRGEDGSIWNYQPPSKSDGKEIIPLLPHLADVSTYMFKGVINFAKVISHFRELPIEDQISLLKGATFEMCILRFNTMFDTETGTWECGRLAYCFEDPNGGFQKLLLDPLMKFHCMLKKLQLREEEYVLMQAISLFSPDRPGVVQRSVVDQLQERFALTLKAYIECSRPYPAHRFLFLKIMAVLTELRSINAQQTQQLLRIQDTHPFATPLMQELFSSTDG

Q: Which Potency [1] does the source give for CCC1(c2ccccc2)C(=O)NC(=O)N(C)C1=O (configuration not stated) here?
A: inactive

Q: What about the Potency [2] of the same compound?
A: inactive

Q: c1csc(C2(N3CCCCC3)CCCCC2)c1 was tested. Which Potency [3] did it give?
A: inactive

Q: What does the source list for O=c1ccc2cc(O[C@@H]3O[C@H](CO)[C@@H](O)[C@H](O)[C@H]3O)c(O)cc2o1?
A: Potency [4]: 9.1 µM (active); Potency [5]: inactive; Potency [6]: inactive

Q: O=C(O)CCCO was tested. Which Potency [4] did it give?
A: inactive

Q: And the Potency [5]?
A: inactive

Q: And the Potency [6]?
A: inactive

Q: What does the source list for COC(=O)[C@H]1[C@@H](OC(=O)c2ccccc2)C[C@@H]2CC[C@H]1N2C?
A: Potency [4]: inactive; Potency [5]: inactive; Potency [6]: inactive

Q: Which Potency [1] does the source give for C[C@]12CC[C@H](O)C[C@H]1CC[C@@H]1[C@@H]2CC[C@]2(C)[C@@H](c3ccc(=O)oc3)C[C@H]3O[C@]132 here?
A: inactive

Q: And the Potency [6]?
A: 21.1 µM (active)

Q: What about the Potency [3] of the same compound?
A: 5.01 µM (active)

Q: What about the Potency [2] of the same compound?
A: 3.98 µM (active)

Q: For O=C1C=C2C=C[C@@H]3C[C@@]2(O1)[C@H]1CCCCN31, which Potency [1] is on record?
A: inactive

Q: And the Potency [3]?
A: inactive

Q: OC[C@@H](O)[C@H]1O[C@@H]2O[C@@H](C(Cl)(Cl)Cl)O[C@@H]2[C@H]1O was tested. Which Potency [3] did it give?
A: inactive

Q: And the Potency [2]?
A: inactive

Q: C[C@@H]1[C@@H]2Cc3ccc(O)cc3[C@@]1(C)CCN2CC1CC1 was tested. Which Potency [1] did it give?
A: inactive

Q: What about the Potency [4] of the same compound?
A: inactive

Q: And the Potency [5]?
A: inactive

Q: And the Potency [6]?
A: inactive

Q: Which results are given for O=C1Nc2ccc(Cl)cc2C(c2ccccc2Cl)=NC1O (configuration not stated)?
A: Potency [1]: inactive; Potency [4]: inactive; Potency [5]: inactive; Potency [2]: inactive

Q: Which Potency [5] does the source give for Clc1ccc(C(Cn2ccnc2)OCc2csc3c(Cl)cccc23)c(Cl)c1 (configuration not stated) here?
A: inactive

Q: And the Potency [3]?
A: 3.98 µM (active)

Q: CNC(C)CC1CCCCC1 (configuration not stated) was tested. Which Potency [1] did it give?
A: inactive

Q: And the Potency [4]?
A: inactive

Q: What about the Potency [5] of the same compound?
A: inactive

Q: And the Potency [6]?
A: inactive

Q: For c1ccc(C2(N3CCCC3)CCCCC2)cc1, which Potency [1] is on record?
A: inactive

Q: And the Potency [3]?
A: 1.58 µM (active)

Q: What about the Potency [2] of the same compound?
A: 5.01 µM (active)

Q: NCC[C@H](O)C(=O)N[C@@H]1C[C@H](N)[C@@H](O[C@H]2O[C@H](CN)[C@@H](O)[C@H](O)[C@H]2N)[C@H](O[C@@H]2O[C@H](CO)[C@@H](O)[C@H]2O)[C@H]1O was tested. Which Potency [5] did it give?
A: inactive

Q: And the Potency [6]?
A: inactive

Q: And the Potency [3]?
A: inactive

Q: And the Potency [2]?
A: inactive

Q: For CC(N)Cc1ccc2c(c1)OCO2 (configuration not stated), which Potency [1] is on record?
A: inactive

Q: What does the source list for O=C(NC(=O)c1c(F)cccc1F)Nc1ccc(Cl)c(Oc2ncc(C(F)(F)F)cc2Cl)c1?
A: Potency [3]: inactive; Potency [2]: inactive

Q: With c1ccc2c(c1)Sc1ccccc1N2C[C@@H]1CN2CCC1CC2 as the compound, how does the Potency [1] read?
A: inactive

Q: C=C[C@H]1CN2CC[C@H]1C[C@@H]2[C@@H](O)c1ccnc2ccccc12 was tested. Which Potency [3] did it give?
A: inactive

Q: What about the Potency [2] of the same compound?
A: inactive

Q: Which Potency [1] does the source give for N#CC(C#N)=Cc1cc(O)c(O)c(O)c1 here?
A: inactive

Q: And the Potency [5]?
A: inactive

Q: What about the Potency [6] of the same compound?
A: inactive

Q: With Cc1nnc2n1-c1ccc(Cl)cc1C(c1ccccc1)=NC2 as the compound, how does the Potency [3] read?
A: inactive

Q: For CC[C@H]1[C@@H]2C[C@H]3[C@@H]4N(C)c5ccccc5[C@]45C[C@@H](C2[C@H]5O)N3[C@@H]1O (some centres not stated), which Potency [1] is on record?
A: inactive

Q: For C[C@]12CCC(=O)C[C@@H]1CC[C@@H]1[C@@H]2CC[C@@]2(C)[C@H]1CC[C@]2(C)O, which Potency [1] is on record?
A: inactive

Q: With CCNC1(c2cccs2)CCCCC1=O (configuration not stated) as the compound, how does the Potency [1] read?
A: inactive

Q: How did the Potency [1] turn out when C/C=C(\CC)C(=O)NC(N)=O was run?
A: inactive

Q: How did the Potency [1] turn out when CN[C@@]1(c2ccccc2Cl)CCCCC1=O was run?
A: inactive

Q: With C=CCN1CC[C@]23c4c5ccc(O)c4O[C@H]2[C@@H](O)C=C[C@H]3[C@H]1C5 as the compound, how does the Potency [4] read?
A: inactive

Q: And the Potency [5]?
A: inactive

Q: What about the Potency [6] of the same compound?
A: inactive

Q: What about the Potency [3] of the same compound?
A: inactive

Q: And the Potency [2]?
A: inactive

Q: Which results are given for Oc1cc[c]([Hg][Cl])cc1?
A: Potency [5]: inactive; Potency [6]: 8.41 µM (active) and 5.96 µM (active); Potency [3]: inactive

Q: How did the Potency [1] turn out when CN1C(=O)CC(=O)N(c2ccccc2)c2cc(Cl)ccc21 was run?
A: inactive

Q: What about the Potency [3] of the same compound?
A: inactive

Q: With C[C@@H](Cc1ccccc1)NCCC(c1ccccc1)c1ccccc1 as the compound, how does the Potency [3] read?
A: 12.6 µM (active)

Q: What does the source list for CNc1ccc(C(=O)CC(O)CCC(C)C2OC(=O)CC(O)CC(=O)CC(O)CC(O)CC(O)CC(O)CC3(O)CC(O)C(C(=O)OC)C(CC(O[C@@H]4O[C@H](C)[C@@H](O)[C@H](N)[C@@H]4O)/C=C/C=C/C=C/C=C/C=C/C=C/C=C/C2C)O3)cc1 (some centres not stated)?
A: Potency [3]: inactive; Potency [2]: inactive

Q: c1cc2c(c(NC3=NCCN3)c1)CCCC2 was tested. Which Potency [1] did it give?
A: inactive

Q: And the Potency [5]?
A: inactive

Q: And the Potency [6]?
A: inactive

Q: What about the max activation [7] of the same compound?
A: -5.45%

Q: What about the Potency [3] of the same compound?
A: inactive

Q: What about the Potency [2] of the same compound?
A: inactive

Q: Which results are given for O=c1c2ccccc2[se]n1-c1ccccc1?
A: Potency [1]: inactive; Potency [5]: inactive

Q: Which results are given for COC(=O)[C@]12CCC(C)(C)C[C@H]1[C@H]1C(=O)C=C3[C@@]4(C)C=C(C#N)C(=O)C(C)(C)[C@@H]4CC[C@@]3(C)[C@]1(C)CC2?
A: Potency [5]: inactive; Potency [6]: 2.37 µM (active)

Q: C[C@@H]1[C@H](O)[C@@H](C)/C=C/C=C/CC/C=C/C=C/C=C/C=C/[C@H](O[C@H]2O[C@@H](C)[C@H](O)[C@@H](N)[C@H]2O)CC2O[C@](O)(C[C@@H](O)[C@H](O)CC[C@@H](O)C[C@@H](O)C[C@@H](O)CC(=O)O[C@H]1C)C[C@H](O)[C@H]2C(=O)O was tested. Which Potency [4] did it give?
A: inactive

Q: And the Potency [5]?
A: inactive

Q: And the Potency [6]?
A: inactive
